# Experimental data: the supplement of paper PMC4466140
# B1: unnamed (peptide)
# chain: TKPTPPPKPSHLKPK
# Assays:
# Assay in all cases: SPOT peptide array binding signal intensity (averaged, normalized) (arbitrary units (background-subtracted, floor 0; scale differs between SH3 domains)); higher = stronger binding of the SH3 domain to the peptide
# AgAbp1 = target: AgAbp1
# Method in brief: (§1)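 Binding signal refers to normalized, background-subtracted spot intensity averaged over replicates, expressed in arbitrary units that differ between domains. GST-fused SH3 domains from four yeast species were incubated at 10 μg/ml overnight at 4°C on cellulose membranes of synthetic 15-mer peptides with cysteines replaced by serines. Bound protein was detected with anti-GST antibody, an HRP anti-mouse secondary and luminol, and quantified with Genespotter.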
# AgBbc1 = target: AgBbc1
# Method in brief: as §1
# AgBem1-D1 = target: AgBem1-D1
# Method in brief: as §1
# AgBzz1-D1 = target: AgBzz1-D1
# Method in brief: as §1
# AgBzz1-D2 = target: AgBzz1-D2
# Method in brief: as §1
# AgCyk3 = target: AgCyk3
# Method in brief: as §1
# AgFus1 = target: AgFus1
# Method in brief: as §1
# AgHof1 = target: AgHof1
# Method in brief: as §1
# AgHse1 = target: AgHse1
# Method in brief: as §1
# AgLsb1 = target: AgLsb1
# Method in brief: as §1
# AgLsb4 = target: AgLsb4
# Method in brief: as §1
# AgMyo5 = target: AgMyo5
# Method in brief: as §1
# AgNbp2 = target: AgNbp2
# Method in brief: as §1
# AgRvs167 = target: AgRvs167
# Method in brief: as §1
# AgSho1 = target: AgSho1
# Method in brief: as §1
# AgSla1-D1-D2 = target: AgSla1-D1-D2
# Method in brief: as §1
# AgSla1-D3 = target: AgSla1-D3
# Method in brief: as §1
# CaAbp1-D1 = target: CaAbp1-D1
# Method in brief: as §1
# CaAbp1-D2 = target: CaAbp1-D2
# Method in brief: as §1
# CaBbc1 = target: CaBbc1
# Method in brief: as §1
# CaBem1-D1 = target: CaBem1-D1
# Method in brief: as §1
# CaBzz1-D1 = target: CaBzz1-D1
# Method in brief: as §1
# CaBzz1-D2 = target: CaBzz1-D2
# Method in brief: as §1
# CaCyk3 = target: CaCyk3
# Method in brief: as §1
# CaFus1 = target: CaFus1
# Method in brief: as §1
# CaHof1 = target: CaHof1
# Method in brief: as §1
# CaHse1 = target: CaHse1
# Method in brief: as §1
# CaLsb1 = target: CaLsb1
# Method in brief: as §1
# CaLsb4 = target: CaLsb4
# Method in brief: as §1
# CaMyo5 = target: CaMyo5
# Method in brief: as §1
# CaNbp2 = target: CaNbp2
# Method in brief: as §1
# CaRvs167 = target: CaRvs167
# Method in brief: as §1
# CaRvs167-3 = target: CaRvs167-3
# Method in brief: as §1
# CaSho1 = target: CaSho1
# Method in brief: as §1
# CaSla1-D1-D2 = target: CaSla1-D1-D2
# Method in brief: as §1
# CaSla1-D3 = target: CaSla1-D3
# Method in brief: as §1
# ScAbp1 = target: ScAbp1
# Method in brief: as §1
# ScBbc1 = target: ScBbc1
# Method in brief: as §1
# ScBem1-D1 = target: ScBem1-D1
# Method in brief: as §1
# ScBzz1-D1 = target: ScBzz1-D1
# Method in brief: as §1
# ScBzz1-D2 = target: ScBzz1-D2
# Method in brief: as §1
# ScCyk3 = target: ScCyk3
# Method in brief: as §1
# ScFus1 = target: ScFus1
# Method in brief: as §1
# ScHof1 = target: ScHof1
# Method in brief: as §1
# ScHse1 = target: ScHse1
# Method in brief: as §1
# ScLsb1 = target: ScLsb1
# Method in brief: as §1
# ScLsb2 = target: ScLsb2
# Method in brief: as §1
# ScLsb3 = target: ScLsb3
# Method in brief: as §1
# ScLsb4 = target: ScLsb4
# Method in brief: as §1
# ScMyo3 = target: ScMyo3
# Method in brief: as §1
# ScMyo5 = target: ScMyo5
# Method in brief: as §1
# ScNbp2 = target: ScNbp2
# Method in brief: as §1
# ScPex13 = target: ScPex13
# Method in brief: as §1
# ScRvs167 = target: ScRvs167
# Method in brief: as §1
# ScSho1 = target: ScSho1
# Method in brief: as §1
# ScSla1-D1-D2 = target: ScSla1-D1-D2
# Method in brief: as §1
# ScSla1-D3 = target: ScSla1-D3
# Method in brief: as §1
# SpAbp1-D1 = target: SpAbp1-D1
# Method in brief: as §1
# SpBbc1 = target: SpBbc1
# Method in brief: as §1
# SpBzz1-D1 = target: SpBzz1-D1
# Method in brief: as §1
# SpBzz1-D2 = target: SpBzz1-D2
# Method in brief: as §1
# SpCyk3 = target: SpCyk3
# Method in brief: as §1
# SpHof1 = target: SpHof1
# Method in brief: as §1
# SpHof1-2 = target: SpHof1-2
# Method in brief: as §1
# SpHof1-3 = target: SpHof1-3
# Method in brief: as §1
# SpHse1 = target: SpHse1
# Method in brief: as §1
# SpLsb1 = target: SpLsb1
# Method in brief: as §1
# SpLsb4 = target: SpLsb4
# Method in brief: as §1
# SpMyo1 = target: SpMyo1
# Method in brief: as §1
# SpNbp2 = target: SpNbp2
# Method in brief: as §1
# SpPex13 = target: SpPex13
# Method in brief: as §1
# SpRvs167 = target: SpRvs167
# Method in brief: as §1
# SpSla1-D1-D2 = target: SpSla1-D1-D2
# Method in brief: as §1
# SpSla1-D3 = target: SpSla1-D3
# Method in brief: as §1
binder,measurement,setting,value
B1,SPOT peptide array binding signal intensity,AgAbp1,784
same,SPOT peptide array binding signal intensity,AgBbc1,125
same,SPOT peptide array binding signal intensity,AgBem1-D1,≤ 0
same,SPOT peptide array binding signal intensity,AgBzz1-D1,150
same,SPOT peptide array binding signal intensity,AgBzz1-D2,13
same,SPOT peptide array binding signal intensity,AgCyk3,0.5
same,SPOT peptide array binding signal intensity,AgFus1,≤ 0
same,SPOT peptide array binding signal intensity,AgHof1,3.5
same,SPOT peptide array binding signal intensity,AgHse1,18
same,SPOT peptide array binding signal intensity,AgLsb1,0.5
same,SPOT peptide array binding signal intensity,AgLsb4,≤ 0
same,SPOT peptide array binding signal intensity,AgMyo5,≤ 0
same,SPOT peptide array binding signal intensity,AgNbp2,≤ 0
same,SPOT peptide array binding signal intensity,AgRvs167,2.67
same,SPOT peptide array binding signal intensity,AgSho1,72
same,SPOT peptide array binding signal intensity,AgSla1-D1-D2,≤ 0
same,SPOT peptide array binding signal intensity,AgSla1-D3,≤ 0
same,SPOT peptide array binding signal intensity,CaAbp1-D1,655
same,SPOT peptide array binding signal intensity,CaAbp1-D2,1210
same,SPOT peptide array binding signal intensity,CaBbc1,159
same,SPOT peptide array binding signal intensity,CaBem1-D1,≤ 0
same,SPOT peptide array binding signal intensity,CaBzz1-D1,1030
same,SPOT peptide array binding signal intensity,CaBzz1-D2,357
same,SPOT peptide array binding signal intensity,CaCyk3,≤ 0
same,SPOT peptide array binding signal intensity,CaFus1,≤ 0
same,SPOT peptide array binding signal intensity,CaHof1,1.5
same,SPOT peptide array binding signal intensity,CaHse1,5.75
same,SPOT peptide array binding signal intensity,CaLsb1,0.5
same,SPOT peptide array binding signal intensity,CaLsb4,≤ 0
same,SPOT peptide array binding signal intensity,CaMyo5,1
same,SPOT peptide array binding signal intensity,CaNbp2,≤ 0
same,SPOT peptide array binding signal intensity,CaRvs167,4
same,SPOT peptide array binding signal intensity,CaRvs167-3,6
same,SPOT peptide array binding signal intensity,CaSho1,44.5
same,SPOT peptide array binding signal intensity,CaSla1-D1-D2,9.5
same,SPOT peptide array binding signal intensity,CaSla1-D3,0.5
same,SPOT peptide array binding signal intensity,ScAbp1,1010
same,SPOT peptide array binding signal intensity,ScBbc1,≤ 0
same,SPOT peptide array binding signal intensity,ScBem1-D1,1.5
same,SPOT peptide array binding signal intensity,ScBzz1-D1,4
same,SPOT peptide array binding signal intensity,ScBzz1-D2,59.5
same,SPOT peptide array binding signal intensity,ScCyk3,≤ 0
same,SPOT peptide array binding signal intensity,ScFus1,7.5
same,SPOT peptide array binding signal intensity,ScHof1,2
same,SPOT peptide array binding signal intensity,ScHse1,4
same,SPOT peptide array binding signal intensity,ScLsb1,0.5
same,SPOT peptide array binding signal intensity,ScLsb2,≤ 0
same,SPOT peptide array binding signal intensity,ScLsb3,1800
same,SPOT peptide array binding signal intensity,ScLsb4,≤ 0
same,SPOT peptide array binding signal intensity,ScMyo3,0.5
same,SPOT peptide array binding signal intensity,ScMyo5,≤ 0
same,SPOT peptide array binding signal intensity,ScNbp2,13
same,SPOT peptide array binding signal intensity,ScPex13,981
same,SPOT peptide array binding signal intensity,ScRvs167,4.17
same,SPOT peptide array binding signal intensity,ScSho1,1320
same,SPOT peptide array binding signal intensity,ScSla1-D1-D2,11
same,SPOT peptide array binding signal intensity,ScSla1-D3,1.75
same,SPOT peptide array binding signal intensity,SpAbp1-D1,481
same,SPOT peptide array binding signal intensity,SpBbc1,0.5
same,SPOT peptide array binding signal intensity,SpBzz1-D1,344
same,SPOT peptide array binding signal intensity,SpBzz1-D2,≤ 0
same,SPOT peptide array binding signal intensity,SpCyk3,≤ 0
same,SPOT peptide array binding signal intensity,SpHof1,2
same,SPOT peptide array binding signal intensity,SpHof1-2,≤ 0
same,SPOT peptide array binding signal intensity,SpHof1-3,64
same,SPOT peptide array binding signal intensity,SpHse1,9.25
same,SPOT peptide array binding signal intensity,SpLsb1,251
same,SPOT peptide array binding signal intensity,SpLsb4,43.5
same,SPOT peptide array binding signal intensity,SpMyo1,≤ 0
same,SPOT peptide array binding signal intensity,SpNbp2,2.5
same,SPOT peptide array binding signal intensity,SpPex13,7
same,SPOT peptide array binding signal intensity,SpRvs167,142
same,SPOT peptide array binding signal intensity,SpSla1-D1-D2,≤ 0
same,SPOT peptide array binding signal intensity,SpSla1-D3,2.5
